Data: paper PMC11062922 (Nature Chemical Biology, 2023)
Like-named read-outs stand apart in the source and are kept apart here.

How the values were obtained:
Parameters in all cases: species or system human, MV4-11 + K-562 + COLO205 + SK-N-BE2 + OVCAR-8
ERBB3 = settings: read-out: apparent Kd, compound concentrations: 100 nM and 1000 nM (sheet 'Samples'), n = 1
PKN3 = settings: read-out: apparent Kd, n = 1
CDK4 = settings: read-out: apparent Kd, n = 1
CDK7 = settings: read-out: apparent Kd, n = 1
ERCC2 = settings: read-out: apparent Kd, n = 1
NUAK1 = settings: read-out: apparent Kd; compound concentrations:100 nM and 1000 nM (sheet 'Samples'); n = 1
LIMK1 = settings: read-out: apparent Kd, compound concentrations: 100 nM and 1000 nM (sheet 'Samples'), n = 1
AURKA = settings: read-out: apparent Kd; compound concentrations: 100 nM and 1000 nM (sheet 'Samples'), CATDS: 3.2222679542607199E-2; n = 1
MAPK10 = settings: read-out: apparent Kd; compound concentrations: 100 nM and 1000 nM (sheet 'Samples'), CATDS: 3.14341615066977E-2; n = 1
MAPK11 = settings: read-out: apparent Kd, n = 1
SYK = settings: read-out: apparent Kd, compound concentrations: 100 nM and 1000 nM (sheet 'Samples'), n = 1
BMPR1A = settings: read-out: apparent Kd, n = 1
STK10 = settings: read-out: apparent Kd, n = 1
ADCK3 = settings: read-out: apparent Kd, n = 1
PYGL = settings: read-out: apparent Kd, n = 1
EPHB3 = settings: read-out: apparent Kd; compound concentrations: 100 nM and 1000 nM (sheet 'Samples'), CATDS: 4.67907505867102E-2; n = 1
[1] = compound concentrations:100 nM and 1000 nM (sheet 'Samples')

How did the potency estimated from few doses (ERBB3; CATDS: 0.18333833775407599) turn out when `COc1cccc(-n2cnc3c(N/N=C/c4ccncc4)ncnc32)c1` [GW813360X] was run?
Its potency estimated from few doses is 0.961 µM.

With `COc1ccc(-c2nc3n(c2-c2ccncc2)CCC3)cc1.COc1ccc(-c2nc3n(c2-c2ccncc2)CCC3)cc1.O=S(=O)(O)O.O=S(=O)(O)O` [SKF-104493-B2] as the molecule, how does the potency estimated from few doses (PKN3; compound concentrations: 100 nM and 1000 nM (sheet 'Samples'), CATDS: 0.15312963325727599) read?
The potency estimated from few doses was 0.911 µM.

How did the potency estimated from few doses (CDK4; [1]) turn out when `N#Cc1cccc(Nc2nccc(-c3cnn4ncccc34)n2)c1` [GW778894X] was run?
The potency estimated from few doses was 1.83 µM.

What about the potency estimated from few doses (CDK7; [1]) of the same molecule?
The potency estimated from few doses was 0.373 µM.

What about the potency estimated from few doses (ERCC2; [1]) of the same molecule?
Its potency estimated from few doses is 0.78 µM.

And the potency estimated from few doses (NUAK1)?
The potency estimated from few doses was 0.792 µM.

How did the potency estimated from few doses (LIMK1; CATDS: 8.9017548853229503E-2) turn out when `CC(=O)N1CCN(c2ccc(Nc3nccc(-c4sc(C(C)C)nc4-c4cccc(NS(=O)(=O)c5cccc(Cl)c5)c4)n3)cn2)CC1` [GSK1660437A] was run?
Its potency estimated from few doses is 0.288 µM.

What does the source list for `O=S(=O)(CCOCc1ccc(-c2ccc3ncnc(Nc4ccc(OCc5cccc(F)c5)c(Cl)c4)c3c2)o1)c1ccccc1` [GW615311X]?
potency estimated from few doses (AURKA): 1.02 µM; potency estimated from few doses (LIMK1; CATDS: 2.6639361665983699E-2): 1.5 µM; potency estimated from few doses (MAPK10): 1.07 µM; potency estimated from few doses (MAPK11; compound concentrations: 100 nM and 1000 nM (sheet 'Samples'), CATDS: 2.56124612703456E-2): 1.65 µM; potency estimated from few doses (PKN3; compound concentrations: 100 nM and 1000 nM (sheet 'Samples'), CATDS: 2.28065209428794E-2): 2.2 µM; potency estimated from few doses (SYK; CATDS: 2.2434221169995199E-2): 2.3 µM

For `Cc1cc(O)cc(C)c1/C=C/c1cncc(-c2nn[nH]n2)c1.Cl` [GW441806A], which potency estimated from few doses (BMPR1A; compound concentrations: 100 nM and 1000 nM (sheet 'Samples'), CATDS: 4.5522705937236799E-2) is on record?
Its potency estimated from few doses is 1.37 µM.

What about the potency estimated from few doses (ERBB3; CATDS: 9.8413353572783496E-2) of the same molecule?
The potency estimated from few doses was 0.174 µM.

And the potency estimated from few doses (STK10; compound concentrations: 100 nM and 1000 nM (sheet 'Samples'), CATDS: 4.0928454430712802E-2)?
The potency estimated from few doses was 2.05 µM.

How did the potency estimated from few doses (MAPK11; [1]) turn out when `Nc1c(C(=O)c2ccccc2)cnn1-c1ccc(F)cc1` [RO1151246-000] was run?
Its potency estimated from few doses is 1.42 µM.

What about the potency estimated from few doses (PKN3; [1]) of the same molecule?
The potency estimated from few doses was 2.07 µM.

Which potency estimated from few doses (ADCK3; compound concentrations: 100 nM and 1000 nM (sheet 'Samples'), CATDS: 0.349456505086152) does the source give for `CCCN1CCC(Oc2cc(Nc3nc(Nc4cccc(F)c4C(N)=O)c4cc[nH]c4n3)c(OC)cc2Cl)CC1` [GSK1713088A] here?
The potency estimated from few doses was 0.604 µM.

What about the potency estimated from few doses (CDK7; compound concentrations: 100 nM and 1000 nM (sheet 'Samples'), CATDS: 0.191679480220071) of the same molecule?
Its potency estimated from few doses is 1.74 µM.

And the potency estimated from few doses (ERCC2; compound concentrations: 100 nM and 1000 nM (sheet 'Samples'), CATDS: 0.17876672107785799)?
Its potency estimated from few doses is 2.04 µM.

With `COc1cc2ncn(-c3cc(OCc4sccc4Cl)c(C(N)=O)s3)c2cc1OC` [GSK448459A] as the molecule, how does the potency estimated from few doses (STK10; [1]) read?
Its potency estimated from few doses is 0.333 µM.

How did the potency estimated from few doses (ADCK3; [1]) turn out when `Cc1ccc(-n2nc(C(C)(C)C)cc2NC(=O)Nc2ccc(OCCN3CCOCC3)cc2)cc1` [BIRB0876BS] was run?
The potency estimated from few doses was 0.0489 µM.

How did the potency estimated from few doses (CDK4; compound concentrations: 100 nM and 1000 nM (sheet 'Samples'), CATDS: 3.2528026841687298E-2) turn out when `Clc1ccc(-c2nn3ncccc3c2-c2ccnc(Nc3ccccc3)n2)cc1` [GW829055X] was run?
The potency estimated from few doses was 1.96 µM.

And the potency estimated from few doses (PYGL; compound concentrations: 100 nM and 1000 nM (sheet 'Samples'), CATDS: 3.3581254695289102E-2)?
Its potency estimated from few doses is 1.8 µM.

And the potency estimated from few doses (SYK; CATDS: 3.0941649644307598E-2)?
Its potency estimated from few doses is 2.27 µM.

Which results are given for `COc1cc(F)c(F)c(F)c1C(=O)c1cnc(NC2CCN(S(C)(=O)=O)CC2)nc1N` [RO4600703-000]?
potency estimated from few doses (CDK4; [1]): 1.31 µM; potency estimated from few doses (CDK7; [1]): 0.821 µM

What does the source list for `NC(=O)c1cccnc1COc1cc(-c2ccc(N3CCOCC3)nc2)cc2ncccc12` [BI01125081]?
potency estimated from few doses (ADCK3; [1]): 0.257 µM; potency estimated from few doses (BMPR1A; [1]): 1.37 µM; potency estimated from few doses (NUAK1): 1.08 µM

`COc1ccc(C2=C(c3cn(C)c4ccccc34)C(=O)NC2=O)cc1OC` [RO3206363-000] was tested. Which potency estimated from few doses (PYGL; compound concentrations: 100 nM and 1000 nM (sheet 'Samples'), CATDS: 3.1878798319940699E-2) did it give?
The potency estimated from few doses was 1.85 µM.

With `Cc1ccc(CC(=O)N2CCc3cc(-c4cn(C)c5ncnc(N)c45)ccc32)cc1` [GSK2634758A] as the molecule, how does the potency estimated from few doses (CDK4; compound concentrations: 100 nM and 1000 nM (sheet 'Samples'), CATDS: 0.135917779714779) read?
The potency estimated from few doses was 2.25 µM.

With `Cc1ccc(NC(=O)c2ccc(Cl)cc2)cc1-c1ccc(C(=O)Nc2ccncc2)cc1` [GSK1398467A] as the molecule, how does the potency estimated from few doses (CDK4; compound concentrations: 100 nM and 1000 nM (sheet 'Samples'), CATDS: 0.17554209006480601) read?
Its potency estimated from few doses is 1.65 µM.

`COc1ccc(-c2nn3ncccc3c2-c2ccnc(Nc3ccc4c(c3)OCCO4)n2)cc1` [GW827106X] was tested. Which potency estimated from few doses (MAPK11; compound concentrations: 100 nM and 1000 nM (sheet 'Samples'), CATDS: 6.1190831662216998E-2) did it give?
The potency estimated from few doses was 0.956 µM.

`Fc1cccc(COc2ccc(Nc3ncncc3C#Cc3ccccc3)cc2Cl)c1` [GW651576X] was tested. Which potency estimated from few doses (EPHB3) did it give?
The potency estimated from few doses was 2.08 µM.

With `Fc1ccc(-c2ncn(C3CCNCC3)c2-c2ccnc(Oc3ccc4c(c3)OCO4)n2)cc1` [SB-250715] as the molecule, how does the potency estimated from few doses (MAPK11; [1]) read?
Its potency estimated from few doses is 0.0404 µM.

What about the potency estimated from few doses (PYGL; [1]) of the same molecule?
Its potency estimated from few doses is 1.99 µM.

For `COc1cc2ncn(-c3cc(O[C@H](C)c4ccccc4Cl)c(C(N)=O)s3)c2cc1OC` [GSK237701A], which potency estimated from few doses (STK10; [1]) is on record?
The potency estimated from few doses was 0.574 µM.

For `COc1ccccc1-c1cc(/C=C2\C(=O)Nc3ncc(Br)cc32)cc(Br)c1O` [GW442130X], which potency estimated from few doses (PYGL; [1]) is on record?
The potency estimated from few doses was 1.84 µM.
